Records with an inconclusive call do not appear. A call without a number means that no potency is given here. A number with no mark means an inactive call. The source made the active and inactive calls. The call rests on the fitted dose curve; in most records, active means well fitted cell-killing curve with a large enough effect in the repeat runs; inconclusive means weak or mixed curves, or effect the other way; inactive means flat fitted curve, though single readings scatter.
What was measured:
[1] = cAMP Responsive Elements (CRE) small molecule antagonists, cell-based qHTS assay: qHTS cell viability counter screen (AID 2060913); further: nearly all actives have a fitted effect of over 40% in size
In short: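 CRE-bla HEK293T cells were seeded in assay medium with 10% dialyzed FBS, incubated 18 hrs at 37 C, then exposed to compounds plus 0.25 uM final NKH477 for 3 hrs. Viability was read by CellTiter-Glo luminescence after 30 min, in the same wells.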

[2] = cAMP Responsive Elements (CRE) small molecule agonists, cell-based qHTS assay: qHTS cell viability counter screen (AID 2060914); further: potency means the concentration at half of the fitted maximal effect;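 further: viability read after 3 h of compound exposure; nearly all actives have a fitted effect of over 50% in size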
In short: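 CRE-bla HEK293T cells in 10% dialyzed FBS medium were exposed to compounds for 3 h at 37C after 18 h plating. CellTiter-Glo was then added in the same wells, and luminescence was read after 30 min at room temperature.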

| Structure (SMILES) | Potency [1] | Potency [2] | viability change, negative = cytotoxic [1] | activity change, negative = cytotoxicity [2] |
| --- | --- | --- | --- | --- |
| C=C(C)[C@H]1CC=C(C)CC1 | inactive | inactive |  |  |
| CC(C)C(C)(C)C(C)(C)C(C)(C)S | inactive | inactive |  |  |
| COc1ccc(/C=C/S(=O)(=O)NC(=O)c2ccc(C)cc2Cl)cc1 | inactive | inactive |  |  |
| CC1CN(c2cc3c(cc2F)c(=O)c(C(=O)O)cn3-c2ccc(F)cc2F)CCN1 (stereo not drawn) |  |  | 0.301% [at 8.39 µM] | -0.163% [at 8.39 µM] |
| CC(C)(C)C(=O)NCCCC(=O)O | inactive | inactive |  |  |
| C[C@@H](O[C@H]1OCCN(Cc2n[nH]c(=O)[nH]2)[C@H]1c1ccc(F)cc1)c1cc(C(F)(F)F)cc(C(F)(F)F)c1 | inactive | inactive |  |  |
| C=CC[N+]1([C@H]2C[C@H]3[C@@H]4CC[C@H]5C[C@H](OC(C)=O)[C@@H](N6CCCCC6)C[C@]5(C)[C@H]4CC[C@]3(C)[C@H]2OC(=O)CC)CCCCC1 | inactive | inactive |  |  |
| CC(=O)OCCc1ccccc1 | inactive | inactive |  |  |
| CCc1nc(N)nc(N)c1-c1ccc(Cl)cc1 | inactive | inactive |  |  |
| Cc1ccc(NC(N)=O)cc1 | inactive | inactive |  |  |
| Cc1ccc(C(=O)Oc2ccc(C(O)CNC(C)(C)C)cc2OC(=O)c2ccc(C)cc2)cc1 (stereo not drawn) | inactive | inactive |  |  |
| CSc1ccc(Cl)cc1 | inactive | inactive |  |  |
| O=C(C(=O)c1ccco1)c1ccco1 | inactive | inactive |  |  |
| O=C(O)CCCCCCCCC(=O)O | inactive | inactive |  |  |
| C1CCOC1 | inactive | inactive |  |  |
| C=C(C)C(N)=O | inactive | inactive |  |  |
| OCCC1CCCCN1 (stereo not drawn) | inactive | inactive |  |  |
| N#CC1(O)CCCCC1 | inactive | inactive |  |  |
| CCn1ccnc1CC1COc2ccccc2O1 (stereo not drawn) | inactive | inactive |  |  |
| CC(=O)N/N=C/c1ccc([N+](=O)[O-])o1 | inactive | inactive |  |  |
| CC1CC(=O)NN=C1c1ccc(NCC(C)(C)NCC(O)COc2cc(Cl)ccc2C#N)cc1 (stereo not drawn) | inactive | inactive |  |  |
| C1CCCNCCC1 | inactive | inactive |  |  |

| Structure (SMILES) | Potency [1] | Potency [2] | viability change, negative = cytotoxic [1] | activity change, negative = cytotoxicity [2] |
| --- | --- | --- | --- | --- |
| CC[C@@]1(O)C(=O)OCc2c1cc1n(c2=O)Cc2cc3c(CN(C)C)c(O)ccc3nc2-1 | inactive | inactive |  |  |
| CN[C@H]1CC[C@@H](c2ccc(Cl)c(Cl)c2)c2ccc(S(N)(=O)=O)cc21 | inactive | inactive |  |  |
| CCC(C(=O)OCCN1CCOC(c2ccccc2)C1C)c1ccccc1 (stereo not drawn) | inactive | inactive |  |  |
| CCN(CC)C(=S)SSC(=S)N(CC)CC | inactive | inactive |  |  |
| CCSCC | inactive | inactive |  |  |
| NC[C@H]1O[C@H](O[C@H]2[C@H](O)[C@@H](O[C@H]3O[C@H](CO)[C@@H](O)[C@H](N)[C@H]3O)[C@H](N)C[C@@H]2N)[C@H](O)[C@@H](O)[C@@H]1O |  |  | -0.639% [at 8.39 µM] | 14.7% [at 8.39 µM] |
| CC1(C)O[C@@H]2C[C@H]3[C@@H]4C[C@H](F)C5=CC(=O)C=C[C@]5(C)[C@@]4(F)[C@@H](O)C[C@]3(C)[C@]2(C(=O)CO)O1 | inactive | inactive |  |  |
| CC(C)C[C@@H]1[C@H](c2ccccc2)OC(=O)N1CCCN1CCCCCC1 | inactive | inactive |  |  |
| C[C@@H]1CN(c2c(F)c(F)c3c(=O)c(C(=O)O)cn(C4CC4)c3c2F)C[C@H](C)N1 |  |  | -1.63% [at 18.9 µM] | -12.9% [at 18.9 µM] |
| CC(C)(C)CC(C)(C)c1ccc(O)c(-n2nc3ccccc3n2)c1 | inactive | 9.69 µM (active) |  |  |
| O=S(=O)(O)CC(O)CCl (stereo not drawn) | inactive | inactive |  |  |
| C=C(C)C(=O)OCCCCCC | inactive | inactive |  |  |
| O=C1C=CCCC1 | inactive | inactive |  |  |
| CCC(C)CO (stereo not drawn) | inactive | inactive |  |  |
| CC1=NN(c2ccc(S(=O)(=O)O)cc2)C(=O)C1N=Nc1ccccc1 (stereo not drawn) | inactive | inactive |  |  |
| N=C(N)c1ccccc1 | inactive | inactive |  |  |
| CCOC(=O)[C@H](CCc1ccccc1)N[C@@H](C)C(=O)N(CC(=O)O)C1Cc2ccccc2C1 | inactive | inactive |  |  |
| C[C@@H]1C[C@H]2[C@@H]3CCC4=CC(=O)C=C[C@]4(C)[C@@]3(Cl)[C@@H](O)C[C@]2(C)[C@@]1(OC(=O)c1ccco1)C(=O)CCl | inactive | inactive |  |  |
| CC(C)(C)c1cc(CCC(=O)NN)cc(C(C)(C)C)c1O | inactive | inactive |  |  |
| CC[N+](C)(CC)CC | inactive | inactive |  |  |
| C/C=C(\C)C(=O)OC/C=C(\C)CCC=C(C)C | inactive | inactive |  |  |
| Cc1cccc(CN2CCN(C(c3ccccc3)c3ccc(Cl)cc3)CC2)c1 (stereo not drawn) | inactive | inactive |  |  |
